VACV E9 pol inh = inhibitors of vaccinia virus processive DNA synthesis (E9 polymerase). in vitro processive DNA synthesis, absorbance read-out; stronger effect = lower value. 0.94% of 46,000 active. normalized absorbance, % (concentration not given with the values). AID 493162; in the data active = normalized absorbance mostly below about 85%, no sharp cut-off; inactive = mostly above about 86%
The depositor's hits bear a star. The sample as a whole holds a higher share of hits than the screen did.

SMILES	VACV E9 pol inh
O=C(Nc1c(-c2ccccc2)c2cc(Br)ccc2[nH]c1=O)c1ccccc1	99
CN(C)N1C(=O)c2cccc3cccc(c23)C1=O	88
CC(=O)Nc1c(O)nc(SCC(=O)N2CCOCC2)[nH]c1=O	94
C=CCN1C(=O)C(Cc2c[nH]c3ccccc23)NC1=S (stereo unspecified)	100
CCn1c2ccccc2c2cc(C=Nc3ccc(Cl)cc3)ccc21	102
O=C(O)c1cccc(-c2ccc(/C=c3/sc4nc5ccccc5n4c3=O)o2)c1	100
CCOC(=O)N1CCC(NC(=O)CCc2cn(Cc3ccccc3C)c3ccccc23)CC1	95
N#Cc1c(N)n(CCc2ccccc2)c2nc3ccccc3nc12	94
CC(Sc1ncc(C(F)(F)F)cc1Cl)c1ccn[nH]1 (stereo unspecified)	99
COC(=O)C1=C(C)NC(=O)/C1=C/c1ccc(CNS(=O)(=O)c2ccc(Cl)cc2)o1	100
COc1ccccc1/C=C1\SC(=S)N(c2ccccc2)C1=O	100
CCCSC1=N/C(=C/c2cccs2)C(=O)N1c1ccc(F)c(Cl)c1	83
CCOC(=O)c1c(C)n(C)c2ccc(OCCN(C)C)cc12	65*
Cc1ccc2c(c1)C1C=CCC1C(c1ccc(N=Cc3ccccc3)cc1)N2 (stereo unspecified)	97
C=C(C)Cn1c(C(C)O)nc2ccccc21 (stereo unspecified)	101
COc1ccc(Nc2cc(C(=O)NCCCN3CCCC3)c3ccccc3n2)cc1	93
COc1ccc(-c2cc3ccccn3c2C(=O)c2cccnc2)c(OC)c1	44*
O=C(Nc1ccccc1C(=O)O)OCC1c2ccccc2-c2ccccc21	41*
Cc1ccc(-c2csc3ncnc(SCCC(=O)O)c23)cc1	96
Cc1ccc(OCC(=O)NC(Cc2c[nH]c3ccccc23)C(=O)O)cc1 (stereo unspecified)	94
c1ccc2nc3c(nc2c1)c1ccccc1n3CCN1CCOCC1	65*
CC[n+]1c(-c2ccccc2)c2cc(N)ccc2c2ccc(N)cc21	12*
CC1CCCCN1C(=O)CSc1ccc2ccccc2c1 (stereo unspecified)	73*
CCc1ccc(CN2C(=O)c3ccccc3C2C(=O)NCCc2ccccc2)cc1 (stereo unspecified)	104
O=C1CNC(=O)N1/N=C/c1cccc2ccccc12	100
SMILES	VACV E9 pol inh
CNC(=O)C(NS(=O)(=O)c1ccc(C)cc1)C(C)C (stereo unspecified)	101
COc1ccc2c(ccc(/C=C3\Sc4ccccc4N3C)[n+]2C)c1	20*
COc1ccc(S(=O)(=O)Nc2cccnc2)c2ccccc12	98
COc1cc(/C=C/C(=O)NC23CC4CC(CC(C4)C2)C3)cc(OC)c1OC	71
CCC(C)NC(=O)c1cc2cc3cc(OC)ccc3nc2o1 (stereo unspecified)	101
COc1cc(OC)c2c(=O)c(-c3ccc(Cl)cc3)coc2c1	107
O=C(CC1CCCC1)OCCN1CCCC1=O	69
CCOc1ccc2nc(NN)sc2c1	22*
COc1cc2c(cc1NS(=O)(=O)c1ccc(N3CCCC3=O)cc1)oc1ccccc12	104
Oc1c(/C=C2\C=Nc3ccccc32)sc(=Nc2ccccc2)n1C1CCCC1	100
Fc1ccc(C2Nc3ccc(OC(F)(F)F)cc3C3C=CCC32)cc1 (stereo unspecified)	97
O=C1NC(=O)C(=Cc2cccc3ccccc23)C(=O)N1	88
COc1cccc(NC(=O)CCCC(=O)Nc2cccc(OC)c2)c1	100
Nc1cc(-c2ccccc2)nn1CC1CCCCC1	100
CCOc1ccc(N2CCc3c2nc2ccc(Br)cc2c3N)cc1	99
CC(NC(=O)CCc1nc2ccccc2[nH]1)c1ccccc1 (stereo unspecified)	104
O=c1[nH][nH]c(=O)n1CCCc1cc2cccc3ccc4cccc1c4c32	63*
Cc1ccc(S(=O)(=O)c2ccc(NN)cc2)cc1	95
N#CC1=C(SCc2ccccc2)SC(c2ccc(C(=O)O)cc2)NC1=O (stereo unspecified)	60*
CC1CCCC(NC(=O)COC(=O)c2ccc(Br)cc2)C1C (stereo unspecified)	97
Cc1ccc(-n2nc(C)c3c(C)c(CCC(=O)NC(C)c4ccc5c(c4)OCCO5)c(C)nc32)cc1 (stereo unspecified)	104
O=C(NC(Cc1nc2ccccc2[nH]1)c1ccccc1)c1ccccc1 (stereo unspecified)	104
O=C(NCC1CCCO1)c1cc2c(s1)CCC2 (stereo unspecified)	103
Cc1nc2ccccc2c(C)c1C(=O)Nc1ccc(Cl)cc1	91
Fc1cccc(CSCc2c(F)cccc2Cl)c1	108
SMILES	VACV E9 pol inh
CCOc1ccc2c(c1)C1C=CCC1C(c1ccc(C(=O)OC)cc1)N2 (stereo unspecified)	105
CC1=C(C(=O)O)N2C(=O)[C@@H](NC(=O)[C@H](N)c3ccc(O)cc3)[C@H]2SC1	100
c1ccc2sc(CCc3nc4ccccc4s3)nc2c1	98
FC(F)(F)Oc1ccc(N=Cc2c(Cl)nc3sccn23)cc1	113
CN(C(=O)c1ccc2c(Cl)c3c(nc2c1)CCCC3)c1ccc(Cl)cc1	100
O=C(O)c1ccc(-c2ccc(/C=C3\Sc4ccccc4C3=O)o2)cc1	100
CCOc1ccc(CCl)cc1OCC	100
COC(=O)c1cc2occc2n1C	105
COc1ccc(C(=O)CSc2nnc(-c3ccco3)c(-c3ccco3)n2)cc1	68*
CC(C)N(CCC#N)C(=O)c1c[nH]c2ccccc2c1=O	100
C(=NCc1cccnc1)c1c2ccccc2cc2ccccc12	42*
Cc1ccc(-n2nnnc2-c2nc3ccccc3s2)cc1	111
Fc1ccc(-c2onc3ccc(-c4ccn[nH]4)cc23)cc1	79*
O=C(Nc1nnc(SCC(=O)N2CCc3ccccc32)s1)c1ccccc1	100
Cc1c(NC(=O)C2CCCC2)c(=O)n(-c2ccccc2)n1C	100
O=C(COC(=O)c1cc(Cl)nc(Cl)c1)NC(c1ccccc1)c1ccccc1	98
O=C1NC(=O)N(c2ccccc2)C(=O)/C1=C/c1ccco1	100
CCOC(=O)c1c(C)n(-c2ccc(OC)cc2)c2ccc(OC)cc12	100
Cc1cc(NCCN2CCCCC2)c2ccc3ccccc3c2n1	22*
CC(c1ccccc1)N1C(=O)NC(=O)/C(=C/c2coc3ccccc3c2=O)C1=O (stereo unspecified)	91
Nc1ccc(-c2ccc(N)cc2)cc1	72*
O=C1C=C(N2CCOCC2)C(=O)N1c1ccc(Cl)cc1	99
Clc1ccc(N=C2CSc3nncn3N2)cc1Cl	100
CNCC(O)Cn1c2ccccc2c2ccccc21 (stereo unspecified)	78*
COC(CNC(=O)c1cc2c(C)nc3ccccc3c2o1)OC	91
SMILES	VACV E9 pol inh
O=C(Cc1ccccc1)N1CCN(C2CCCCC2)CC1	100
Cc1ccc(-c2onc3ccc(Cl)cc23)cc1	100
CO/C=C(/Oc1ccc(Cl)cc1Br)C(=O)OC	108
CN(c1ccccc1C(=O)O)S(=O)(=O)c1ccc2c3c(cccc13)C(=O)N2	50*
Cc1sc2c(c1C)CSC(C(=O)O)=C2	78
O=C(O)CN1CCC(c2ccccc2)CC1	103
Cc1ccc(C(=O)Oc2c(C)cc(-c3nn(C)c(=O)c4ccccc34)cc2C)cc1	111
CCc1ccc(NS(=O)(=O)c2ccc3[nH]c(=O)ccc3c2)cc1	103
CCC(C)(C)c1ccc(OC2CSC2)cc1	93
CN1C(=O)/C(=C/c2ccccc2Cl)Sc2ccc(C(=O)O)cc21	46*
C[n+]1ccc(/C=C\c2ccco2)c2ccccc21	91
CCC(=O)c1cc(Cl)cc(Cl)c1O	97

Screens (PubChem BioAssay)
